Measurements as given in PubChem BioAssay (NCATS).
Records with an inconclusive call do not appear. Active and inactive are the calls of the source. Unless noted, the call rests on the fitted dose curve; in most records, active means well fitted curve in the direction sought with a large enough effect; inconclusive means small, poorly fitted or top-dose-only effect, or another doubt; inactive means no such curve, though single readings can be large; an effect the other way counts as inactive or inconclusive.

Columns and labels:
[1] = qHTS Assay for Identification of Small Molecule Inducers of Hypoxia Response (AID 2120; active means well fitted curve in the direction sought with a large enough effect in the signal ratio, with a control signal flat, not every such curve was filed as active; the % refers to the signal ratio)
In short: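 Read-out: CCF4 FRET emission ratio 460nm/530nm (excitation 405nm), converted to %Activity, with AC50 fitted across a compound titration. ME-180 cells carried an HRE-driven beta-lactamase reporter; compound exposure 17 h, 37 degrees C.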

[2] = molecular target: Ferritin light chain (Equus caballus) (UniProt P02791); test: qHTS Validation Assay for Identification of Novel General Anesthetics (AID 2323)
In short: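 Fluorescence at 535 nm (excitation 380 nm) reported loss of 1-AMA binding to horse-spleen apoferritin (10 uM) in PBS with 50% saturated 1-aminoanthracene, after 10 min room-temperature incubation with compound; values from Hill fits of normalized response.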

[3] = molecular target: ATP-dependent DNA helicase Q1 (Homo sapiens) (UniProt P46063); test: qHTS Validation Assay for Inhibitors of RecQ-Like Dna Helicase 1 (RECQ1) (AID 2353)
In short: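 RECQ1T1 50 nM; forked duplex (20 bp + 30-nt ss tails) 200 nM, ATP 2 mM final; pH 8.0, 2 mM MgCl2, 2.5 ug/ml poly(dI-dC); 15 min compound preincubation; discontinuous kinetic read over 2 h at RT.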

[4] = Cytometric Cell-Based qHTS for Inhibitors of the mTORC1 Signaling Pathway in MEF (Tsc2-/-, p53-/-) Cells (AID 2660);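 further: percent of cells above a phospho-rpS6 to PI ratio cutoff in each well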
In short: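 Tsc2-/-, p53-/- MEFs (empty vector) exposed to compound 24 h at 37 C, fixed, stained with Alexa-488 anti-phospho-rpS6 Ser235/236 and propidium iodide. Acumen laser scanning; phospho-S6/PI ratio thresholded against 7.5 nM rapamycin, reported as % positive cells.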

[5] = High Content Imaging Cell-Based qHTS for Inhibitors of the mTORC1 Signaling Pathway in MEF (Tsc2-/-, p53-/-) Cells (AID 2666); conditions: at 38.3 µM (top of the series);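 further: percent of cells scored positive for phospho-rpS6 Ser235/236 immunostaining by imaging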
In short: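 Tsc2-/-, p53-/- MEFs (empty-vector stable) grown in DMEM + 10% FBS were exposed to compounds for 24 hrs at 37 degree Celsius, fixed, and stained with Alexa-488 anti-phospho-rpS6 Ser235/236 plus Hoechst. Imaging gave the percentage of positive cells per well.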

[6] = High Content Imaging Cell-Based qHTS for Inhibitors of the mTORC1 Signaling Pathway in MEF Cells (AID 2667);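 further: Tsc2-/- p53-/- MEFs stably re-expressing wild-type Tsc2 exposed 24 h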
In short: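 Tsc2-/-, p53-/- MEFs stably re-expressing WT Tsc2, grown in DMEM + 10% FBS, were treated with compounds for 24 hrs at 37 degree Celsius, fixed, and stained with Alexa-488 phospho-rpS6 Ser235/236 antibody plus Hoechst; results given as % positive cells.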

[7] = Cytometry Cell-Based qHTS for Inhibitors of the mTORC1 Signaling Pathway in MEF cells (AID 2668);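 further: Tsc2-/- p53-/- mouse embryonic fibroblasts stably re-expressing wild-type Tsc2; percent cells positive for phospho-rpS6 Ser235/236 relative to propidium iodide stain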
In short: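 Tsc2-/-, p53-/- MEFs re-expressing WT Tsc2; cpd 24 hrs, 37 degree Celsius; PFA fix, Alexa-488 p-rpS6 (Ser235/236) Ab 2 hrs RT, PI counterstain; Acumen 488nm scan; p-S6/PI ratio → % positive cells; PI count = viability.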

[8] = Validation screen for inhibitors of Lassa infection (AID 463096; calls by dose curve)
[9] = molecular target: Ubiquitin carboxyl-terminal hydrolase 2 (Homo sapiens) (UniProt O75604); test: qHTS Validation Assay for Inhibitors of Ubiquitin-specific Protease USP2a Using CHOP2 as the Reporter (AID 463106)
In short: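 Readout was coupled fluorescence (Ex 485/Em 531 nm), read 60 min after adding 25 nM final Ub-CHOP2 and 25 nM reporter substrate. Beforehand, 10 nM final USP2 core had 30 min at RT with compound in pH 8.0 buffer. Curves were fitted after normalization to NEM and flagged for artifacts using time-zero reads.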

[10] = molecular target: DNA polymerase III PolC-type (Bacillus subtilis (strain 168)) (UniProt P13267); test: qHTS Validation Assay for the Inhibitors of DNA Replication in Gram-Positive Bacteria (AID 485295);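 further: reconstituted holoenzyme with PolC plus beta clamp SSB and primase; PicoGreen fluorescence of double-stranded DNA made on primed circular M13 template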
In short: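 First, compound is mixed with the reconstituted replication complex and held at room temperature. Next, circular single-stranded M13Gori with nucleotides starts synthesis. Finally, PicoGreen in EDTA halts the reaction and stains double-stranded product for fluorescence reading.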

[11] = molecular target: Tumor susceptibility gene 101 protein (Homo sapiens) (UniProt Q99816); test: qHTS Validation Assay for Iinhibitors of HIV-1 Budding by Blocking the Interaction of PTAP/TSG101 (AID 485342; calls by dose curve)
In short: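 Binding of a FITC-tagged PTAP-motif peptide (50 nM) to the Tsg101 binding domain (10 uM) is monitored by fluorescence polarization. Compounds are pin-delivered before peptide addition, and incubation runs 20 min at room temperature.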

[12] = molecular target: Beta-2 adrenergic receptor (Homo sapiens) (UniProt P07550); test: qHTS validation assay of beta-arrestin-biased ligands of beta2-adrenergic receptor (AID 485366)
In short: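 qHTS, Tango cells, 1500 cells/well, DMEM + 1% FBS. Cpd 18 hr at 37 degrees C. Luciferin/ATP/CoA detection mix, 15 min RT, luminescence read. %Activity from corrected signal; CRC fit, curve class.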

[13] = Quantitative high throughput screen for delayed death inhibitors of the malarial parasite plastid, 96 hour incubation (AID 488745);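 further: luciferase-expressing P. falciparum in erythrocytes at 2% hematocrit and 0.1% parasitemia; nearly all actives have a fitted effect of over 70% in size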
In short: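 Luciferase-expressing P. falciparum, infected RBCs 2% Hct/0.1% parasitemia (final); 96 h cpd exposure, 37 C, 5% CO2; RPMI 1640 + 0.5% Albumax, bicarbonate, gentamycin. Readout: luminescence loss = growth inhibition.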

[14] = Quantitative high throughput screen for delayed death inhibitors of the malarial parasite plastid, 48 hour incubation (AID 488752); further: nearly all actives have a fitted effect of over 65% in size
In short: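 Luciferase-expressing P. falciparum in RBCs, 2% Hct, 0.1% parasitemia final; RPMI 1640 + 0.5% Albumax; 48 h, 37 C, 5% CO2; luminescence readout, signal drop = growth inhibition.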

[15] = molecular target: Flap endonuclease 1 (Homo sapiens) (UniProt P39748); test: qHTS Validation Assay for the Inhibitors of Human Flap endonuclease 1 (FEN1) (AID 488816)
In short: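 qHTS format: compounds and 10 nM FEN1 incubated 15 min at room temperature before adding 50 nM substrate. Cleavage followed by reads at 0 and 15 min; normalized data fitted to a four-parameter Hill curve.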

[16] = molecular target: RecQ-like DNA helicase BLM (Homo sapiens) (UniProt P54132); test: qHTS Validation Assay for Inhibitors of Bloom's syndrome helicase (BLM) (AID 2364)
In short: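 Forked 20-bp duplex substrate (200 nM, TAMRA/BHQ-2) plus 2 mM ATP added after 15 min compound preincubation with 50 nM enzyme, pH 8.0, poly(dI-dC) 2.5 ug/ml. Strand separation followed by fluorescence (525/598 nm) over 2 h, normalized to enzyme-free and DMSO controls.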

[17] = Validation screen for small molecules that induce DNA re-replication in MCF 10A normal breast cells (AID 463097); further: nearly all actives have a fitted effect of over 60% in size
In short: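 Image-based qHTS: normal breast cells are incubated with compound for 48 hr, stained with Hoechst, and scanned for total nuclear fluorescence. Compounds raising the fraction of nuclei with elevated DNA content count as re-replication inducers.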

[18] = qHTS Validation Assay to Find Inhibitors of Chronic Active B-Cell Receptor Signaling (AID 485345; active means well fitted curve in the direction sought with a large enough effect in the main read-out, with a control signal flat, not every such curve was filed as active)
In short: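 Read-out: ratio of filter-corrected green (IkappaBalpha fusion) to red (native) luciferase signal in doxycycline-induced TMD8 cells after 4 h at 37C. Titration spanned 46 uM–3 nM; Data were normalised to basal cells and 10 uM MG-132 wells.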

[19] = molecular target: ATP-dependent 6-phosphofructokinase (Trypanosoma brucei brucei) (UniProt O15648); test: qHTS Validation Assay to Find Inhibitors of T. brucei phosphofructokinase (AID 485368); conditions: outcome: dose series up to 57.5 µM
In short: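 Luminescent ADP detection measures PFK turnover of fructose-6-phosphate (0.5 mM) with ATP (0.1 mM) at pH 8.0. Reaction runs 45 min at room temperature with 1.25 nM enzyme; inhibitors tested as titrations up to 57 uM.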

[20] = molecular target: Thioredoxin reductase 1, cytoplasmic (Rattus norvegicus) (UniProt O89049); test: qHTS Assay for Inhibitors of Mammalian Selenoprotein Thioredoxin Reductase 1 (TrxR1) (AID 488773);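 further: drop in NADPH fluorescence over an 8 min run after selenite addition; nearly all actives have a fitted effect of over 40% in size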
In short: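 Inhibition is scored from the loss of NADPH fluorescence between first and last reads of an 8-min kinetic run. Selenite (400 uM) was the substrate, added after 15 min compound preincubation at room temperature.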

Measured: Potency

Thioredoxin reductase 1, cytoplasmic (Rattus norvegicus), sequence (O89049 whole entry, looked up): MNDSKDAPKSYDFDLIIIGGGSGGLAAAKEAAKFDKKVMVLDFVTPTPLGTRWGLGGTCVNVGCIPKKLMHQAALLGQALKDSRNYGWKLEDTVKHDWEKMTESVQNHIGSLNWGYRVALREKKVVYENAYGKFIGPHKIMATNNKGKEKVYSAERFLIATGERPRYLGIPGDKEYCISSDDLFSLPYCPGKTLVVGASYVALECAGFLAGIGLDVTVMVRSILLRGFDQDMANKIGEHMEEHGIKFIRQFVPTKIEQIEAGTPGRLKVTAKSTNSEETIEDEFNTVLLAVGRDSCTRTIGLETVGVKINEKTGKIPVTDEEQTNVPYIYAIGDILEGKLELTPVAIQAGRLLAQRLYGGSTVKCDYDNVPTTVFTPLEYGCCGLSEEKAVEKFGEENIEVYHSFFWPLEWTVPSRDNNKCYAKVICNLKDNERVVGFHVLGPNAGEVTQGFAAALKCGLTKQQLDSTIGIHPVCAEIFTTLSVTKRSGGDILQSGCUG
ATP-dependent 6-phosphofructokinase (Trypanosoma brucei brucei), sequence (O15648 whole entry, looked up): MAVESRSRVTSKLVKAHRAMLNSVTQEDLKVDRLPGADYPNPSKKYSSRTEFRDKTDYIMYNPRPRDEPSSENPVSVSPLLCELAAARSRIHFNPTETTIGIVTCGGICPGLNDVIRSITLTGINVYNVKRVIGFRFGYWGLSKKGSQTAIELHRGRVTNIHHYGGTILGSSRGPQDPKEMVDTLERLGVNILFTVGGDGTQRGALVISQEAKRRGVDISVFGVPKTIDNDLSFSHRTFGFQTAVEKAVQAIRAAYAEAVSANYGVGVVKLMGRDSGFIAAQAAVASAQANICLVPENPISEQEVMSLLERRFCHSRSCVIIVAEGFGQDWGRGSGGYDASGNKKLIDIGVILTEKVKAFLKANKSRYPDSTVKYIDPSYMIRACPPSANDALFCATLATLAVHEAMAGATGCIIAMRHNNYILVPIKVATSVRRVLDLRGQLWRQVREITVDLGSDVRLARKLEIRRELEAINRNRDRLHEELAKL
Ubiquitin carboxyl-terminal hydrolase 2 (Homo sapiens), sequence (O75604 whole entry, looked up): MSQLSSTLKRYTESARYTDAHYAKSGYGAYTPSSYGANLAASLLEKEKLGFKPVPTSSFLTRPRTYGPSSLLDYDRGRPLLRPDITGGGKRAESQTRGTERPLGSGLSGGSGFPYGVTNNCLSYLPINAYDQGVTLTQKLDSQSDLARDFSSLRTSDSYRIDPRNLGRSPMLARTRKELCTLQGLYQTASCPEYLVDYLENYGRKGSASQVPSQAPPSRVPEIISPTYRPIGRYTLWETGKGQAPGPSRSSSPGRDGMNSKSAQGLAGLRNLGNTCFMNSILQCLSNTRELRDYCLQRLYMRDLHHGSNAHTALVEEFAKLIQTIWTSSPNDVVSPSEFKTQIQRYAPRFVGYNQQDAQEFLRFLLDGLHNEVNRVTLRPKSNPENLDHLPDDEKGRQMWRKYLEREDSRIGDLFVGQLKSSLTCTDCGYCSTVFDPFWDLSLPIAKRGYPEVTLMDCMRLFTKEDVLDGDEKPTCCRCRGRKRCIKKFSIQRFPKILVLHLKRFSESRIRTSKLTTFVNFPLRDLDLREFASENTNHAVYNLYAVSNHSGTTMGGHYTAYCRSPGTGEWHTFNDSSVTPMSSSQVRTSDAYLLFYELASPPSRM
DNA polymerase III PolC-type (Bacillus subtilis (strain 168)), sequence (P13267 whole entry, looked up): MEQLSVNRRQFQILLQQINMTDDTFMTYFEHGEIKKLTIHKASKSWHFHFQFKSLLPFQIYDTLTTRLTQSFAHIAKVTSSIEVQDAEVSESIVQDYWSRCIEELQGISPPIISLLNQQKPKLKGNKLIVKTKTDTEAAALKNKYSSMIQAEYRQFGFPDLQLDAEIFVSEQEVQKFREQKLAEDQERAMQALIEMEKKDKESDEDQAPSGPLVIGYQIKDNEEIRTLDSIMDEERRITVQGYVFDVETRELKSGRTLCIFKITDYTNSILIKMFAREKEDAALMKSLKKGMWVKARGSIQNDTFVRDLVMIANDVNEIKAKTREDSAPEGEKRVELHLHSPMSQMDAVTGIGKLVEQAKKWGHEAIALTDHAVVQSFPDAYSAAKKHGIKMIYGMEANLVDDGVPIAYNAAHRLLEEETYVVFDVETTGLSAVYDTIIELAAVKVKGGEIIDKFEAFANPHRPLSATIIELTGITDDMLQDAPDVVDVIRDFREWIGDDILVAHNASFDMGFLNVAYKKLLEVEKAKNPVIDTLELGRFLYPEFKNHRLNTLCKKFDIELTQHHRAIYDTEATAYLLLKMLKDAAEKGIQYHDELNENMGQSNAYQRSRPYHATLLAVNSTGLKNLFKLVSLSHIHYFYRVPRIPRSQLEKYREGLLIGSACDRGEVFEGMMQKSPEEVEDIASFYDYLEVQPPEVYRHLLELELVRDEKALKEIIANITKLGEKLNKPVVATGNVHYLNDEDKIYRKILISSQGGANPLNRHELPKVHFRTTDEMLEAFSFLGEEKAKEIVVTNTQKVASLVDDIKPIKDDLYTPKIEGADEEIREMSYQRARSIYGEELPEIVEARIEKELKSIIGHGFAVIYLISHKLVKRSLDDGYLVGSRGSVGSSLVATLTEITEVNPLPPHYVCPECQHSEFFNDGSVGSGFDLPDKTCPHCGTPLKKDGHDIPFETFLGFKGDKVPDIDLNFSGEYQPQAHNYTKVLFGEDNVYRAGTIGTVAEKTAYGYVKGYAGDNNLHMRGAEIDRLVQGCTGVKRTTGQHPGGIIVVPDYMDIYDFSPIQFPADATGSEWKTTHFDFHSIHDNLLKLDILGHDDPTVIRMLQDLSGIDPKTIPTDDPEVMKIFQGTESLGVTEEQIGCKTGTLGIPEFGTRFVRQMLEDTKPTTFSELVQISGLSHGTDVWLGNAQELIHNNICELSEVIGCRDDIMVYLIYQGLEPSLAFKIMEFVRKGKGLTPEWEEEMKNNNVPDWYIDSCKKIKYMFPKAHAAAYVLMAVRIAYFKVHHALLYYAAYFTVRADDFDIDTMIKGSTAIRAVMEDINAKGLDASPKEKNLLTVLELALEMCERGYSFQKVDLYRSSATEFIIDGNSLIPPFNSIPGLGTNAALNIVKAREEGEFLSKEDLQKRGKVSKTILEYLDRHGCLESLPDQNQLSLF
ATP-dependent DNA helicase Q1 (Homo sapiens), sequence (P46063 whole entry, looked up): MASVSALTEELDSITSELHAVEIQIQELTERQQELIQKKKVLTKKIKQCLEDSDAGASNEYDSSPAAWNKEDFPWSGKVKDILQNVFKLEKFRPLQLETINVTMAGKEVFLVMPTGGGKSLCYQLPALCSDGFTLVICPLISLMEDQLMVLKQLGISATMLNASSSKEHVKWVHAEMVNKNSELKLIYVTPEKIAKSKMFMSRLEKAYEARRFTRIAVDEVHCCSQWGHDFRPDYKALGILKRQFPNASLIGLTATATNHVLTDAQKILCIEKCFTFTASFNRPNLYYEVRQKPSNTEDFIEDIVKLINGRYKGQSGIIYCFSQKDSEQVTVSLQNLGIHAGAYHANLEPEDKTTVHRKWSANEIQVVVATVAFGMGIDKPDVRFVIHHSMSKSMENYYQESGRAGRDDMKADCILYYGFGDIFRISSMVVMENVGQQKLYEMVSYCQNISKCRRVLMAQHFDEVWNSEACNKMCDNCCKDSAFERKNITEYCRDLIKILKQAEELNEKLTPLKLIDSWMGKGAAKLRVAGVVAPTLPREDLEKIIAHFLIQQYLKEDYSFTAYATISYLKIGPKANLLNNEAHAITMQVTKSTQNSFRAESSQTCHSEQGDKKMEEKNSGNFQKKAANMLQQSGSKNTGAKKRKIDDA
Ferritin light chain (Equus caballus), sequence (P02791 2-175 limits assumed): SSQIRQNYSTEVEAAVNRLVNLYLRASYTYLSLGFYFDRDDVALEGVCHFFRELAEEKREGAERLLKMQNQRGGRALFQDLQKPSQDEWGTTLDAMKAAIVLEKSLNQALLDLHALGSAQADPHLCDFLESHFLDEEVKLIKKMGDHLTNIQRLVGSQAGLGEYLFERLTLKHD
Beta-2 adrenergic receptor (Homo sapiens), sequence (P07550 whole entry, looked up): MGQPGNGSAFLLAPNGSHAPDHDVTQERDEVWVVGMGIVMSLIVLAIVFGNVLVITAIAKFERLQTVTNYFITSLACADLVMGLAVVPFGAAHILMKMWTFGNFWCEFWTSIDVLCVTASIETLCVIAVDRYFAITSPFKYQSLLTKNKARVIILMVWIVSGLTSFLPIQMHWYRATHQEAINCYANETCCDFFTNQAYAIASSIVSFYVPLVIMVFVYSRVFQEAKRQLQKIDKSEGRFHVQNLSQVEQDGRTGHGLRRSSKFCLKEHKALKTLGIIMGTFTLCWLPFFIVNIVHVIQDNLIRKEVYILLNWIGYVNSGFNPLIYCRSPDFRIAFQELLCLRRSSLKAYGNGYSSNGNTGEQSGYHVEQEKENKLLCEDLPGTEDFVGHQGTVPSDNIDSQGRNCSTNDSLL
Flap endonuclease 1 (Homo sapiens), sequence (P39748 whole entry, looked up): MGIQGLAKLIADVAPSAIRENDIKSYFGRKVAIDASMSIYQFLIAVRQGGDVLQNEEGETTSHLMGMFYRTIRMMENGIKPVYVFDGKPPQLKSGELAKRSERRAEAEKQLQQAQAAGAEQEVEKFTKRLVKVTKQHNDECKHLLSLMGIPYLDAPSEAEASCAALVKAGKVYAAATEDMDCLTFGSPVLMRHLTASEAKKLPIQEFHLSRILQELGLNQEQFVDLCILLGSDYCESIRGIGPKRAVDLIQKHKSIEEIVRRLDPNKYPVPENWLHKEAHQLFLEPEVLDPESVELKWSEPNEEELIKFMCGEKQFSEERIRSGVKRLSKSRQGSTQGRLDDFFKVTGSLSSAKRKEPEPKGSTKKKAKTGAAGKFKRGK

C[C@]1(O)CC[C@H]2[C@@H]3CCC4=CC(=O)CC[C@]4(C)[C@@]3(F)[C@@H](O)C[C@@]21C
inactive: [1]

COc1cc(OC)c(OC)cc1C=O
inactive: [1]

C[C@]12CCC(=O)C=C1CC[C@@H]1[C@@H]2CC[C@@]2(C)[C@H]1CC[C@]2(C)O
inactive: [1]

CC(C)NC(C)C
inactive: [1]

CCC(C)(C)c1ccc(O)cc1
inactive: [1]

Oc1ccc(Cl)cc1
inactive: [1]

O=C(O)CCCc1ccc(N(CCCl)CCCl)cc1
not listed: [16] | [17] | [18] | [19] | [20]
inactive: all other assays above

NC(Cc1ccc(Cl)cc1)C(=O)O (stereo not drawn)
inactive: [8]

CCC1(c2ccc(N)cc2)CCC(=O)NC1=O (stereo not drawn)
not listed: [1] | [15]
inactive: all other assays above

COC(=O)C(c1ccccc1)C1CCCCN1 (stereo not drawn)
inactive: [1]

CCCC(C)(COC(N)=O)COC(N)=O
inactive: [1]

CC(=O)OCC(=O)[C@@]1(O)CC[C@H]2[C@@H]3CCC4=CC(=O)CC[C@]4(C)[C@H]3C(=O)C[C@@]21C
inactive: [8]

CCOC(=O)CC(SP(=S)(OC)OC)C(=O)OCC (stereo not drawn)
inactive: [1]

C[C@]12CCC(=O)C=C1CC[C@@H]1[C@@H]2CC[C@]2(C)C(=O)CC[C@@H]12
inactive: [2] | [3] | [8] | [17] | [14]

Nc1ccccc1
inactive: [1]

CCO/C([O-])=N/c1c[n+](N2CCOCC2)no1
inactive: [8]

CC(C)c1cccc(C(C)C)c1O
not listed: [1] | [2] | [16]
inactive: all other assays above

CC(C)(C)NCC(O)c1ccccc1Cl (stereo not drawn)
not listed: [1] | [16] | [19]
inactive: all other assays above

Nc1ccccc1C(=O)O
inactive: [1]

O=c1[nH]oc2c1CCNC2
not listed: [1] | [2] | [16] | [17]
inactive: all other assays above

CC(C)(C)NCC(O)c1cc(O)cc(O)c1 (stereo not drawn)
inactive: [8]

CC(C)N(CCC(C(N)=O)(c1ccccc1)c1ccccn1)C(C)C (stereo not drawn)
not listed: [1]
inactive: all other assays above

CCN(CC)CCNC(=O)c1ccc(N)cc1
inactive: [8]

CC(NC(C)(C)C)C(=O)c1cccc(Cl)c1 (stereo not drawn)
not listed: [1] | [16] | [19]
inactive: all other assays above

O=C(CCCN1CCC2(CC1)C(=O)NCN2c1ccccc1)c1ccc(F)cc1
not listed: [1] | [8] | [13] | [14] | [16] | [17] | [18]
inactive: all other assays above
